Experimental data: PubChem BioAssay (NCATS)
Results filed as inconclusive are left out. Active and inactive are the calls of the source. Calls come from the whole dose curve; as a rule, active = well fitted cell-killing curve with a large enough effect; inconclusive = small, poorly fitted or top-dose-only effect; inactive = flat fitted curve, though single readings scatter.

Test: qHTS assay to identify small molecule inhibitors of chordoma cells - UCH-2 (AID 1259356)
Conditions: UCH-2 chordoma viability, CellTiter-Glo ATP luminescence, 48 h; series mostly up to 46.1 µM; activity change, negative = inhibition: at the top concentration
% is set by controls: 0 for no effect and ±100 for the full control effect.

| Compound | outcome | activity change, negative = inhibition |
| --- | --- | --- |
| C#C[C@]1(O)CC[C@H]2[C@@H]3CCC4=CC(=O)CC[C@]4(C)[C@H]3CC[C@@]21C | inactive |  |
| C=CCN1C[C@H](C)N([C@H](c2ccc(C(=O)N(CC)CC)cc2)c2cccc(OC)c2)C[C@H]1C |  | 12.7% (inactive) |
| CCCCCCC(=O)CCCCCC/C=C/C[C@@H](O)[C@H](O)[C@@](N)(CO)C(=O)O |  | 8.57% (inactive) |
| Nc1ccccc1C(=O)O |  | 5.43% (inactive) |
| Nc1ccc([As](=O)(O)O)cc1 |  | 13.9% (inactive) |
| CCCCCCCCCC(=O)O[C@H]1CC[C@H]2[C@@H]3CCC4=CC(=O)CC[C@@H]4[C@H]3CC[C@]12C |  | 2.08% (inactive) |
| NC(=O)c1cc([N+](=O)[O-])cc([N+](=O)[O-])c1 |  | 7.08% (inactive) |
| CNC(C)(C)Cc1ccccc1 |  | 2.16% [at 20.6 µM] (inactive) |
| CC(C)NC(C)C |  | 3.47% (inactive) |
| COc1c2c(cc3c1OCO3)CCN(C)C2 |  | 8.73% [at 20.6 µM] (inactive) |
| O=C1c2ccccc2C(=O)c2ccccc21 |  | -25.8% (inactive) |
| COc1ccc2c(c1OC)C(=O)O[C@H]2[C@@H]1c2cc3c(cc2CCN1C)OCO3 |  | -12.6% (inactive) |
| O=c1[nH]oc2c1CCNC2 |  | 3.27% (inactive) |
| [N-]=[N+]=CC(=O)OC[C@H](N)C(=O)O |  | 4.74% (inactive) |
| CC(C)(C)NCC(O)c1cc(Cl)c(N)c(C(F)(F)F)c1 (stereo not drawn) |  | 6.48% (inactive) |
| NCCc1ccc(O)cc1 |  | 7.95% (inactive) |
| CCOC(=O)CC(SP(=S)(OC)OC)C(=O)OCC (stereo not drawn) |  | 6.37% (inactive) |
| O=c1oc2ccccc2c(O)c1Cc1c(O)c2ccccc2oc1=O |  | 4.02% [at 20.6 µM] (inactive) |
